# Source: PubChem BioAssay (NCI)
# About 83,000 compounds went through this panel and 20% of them were active in at least one assay; those are over-represented in the sample as a whole.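 48-hour exposure, single concentration, 96-well plates; percent growth endpoint where 0 means no net growth. Active: below 10.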 Calls of active or inactive are those of the source.
# System: OVCAR-8 ovarian
# Experiment: NCI-60 one-dose screen, 48 h (100 = growth as untreated, 0 = no growth, -100 = all killed)
# Conditions: 10 µM unless noted
# Protocol: Growth inhibition of the OVCAR-8 human tumor cell line is measured as a screen for anti-cancer activity. Cells are grown in 96 well plates and exposed to the test compound for 48 hours. Compounds are tested at a single concentration, which is 10^-5 M for most compounds. The reported endpoint is percent growth (GI% or GIPRCNT), where numbers from 0 - 100% represent growth inhibition, and numbers from -100% - 0 represent cell death. For example, a value of 40 represents 60% growth inhibition. A value of 0 means no net growth occurred over the course of the experiment. A value of -40 indicates 40% of cells at the beginning of the experiment died by the end of the experiment. A value of -100 means all cells are dead at the end of the experiment.
# NCI-60 Human Tumor Cell Lines Screen was performed using the standard one-dose NCI protocol, which is described in more detail at https://dtp.cancer.gov/discovery_development/nci-60/default.htm.
# Compounds with GIPRCNT values below 10 were considered active. Activity score was based on GIPRCNT using the following formula: […]
# Score is 0 for GIPRCNT values of 100 or above, 50 for GIPRCNT values of 0, and 100 for GIPRCNT values of -100.
row,Compound,growth
1,CCOc1cccc(/C=N/NC(=O)c2cccc(Nc3ccnc(C(F)(F)F)c3)c2)c1O,24.4% (inactive)
2,COc1cccc(CCNc2ncnc3c2ncn3Cc2nnc3c4ccccc4c(Cl)nn23)c1,40.3% (inactive)
3,COc1ccc2[nH]cc(-c3nc(-c4c[nH]c5c(Cl)nccc45)cs3)c2c1,28.9% (inactive)
4,Cc1ccc(C)c2c(C)c(C(=O)Nc3cccc(-n4cccn4)c3)oc12,42.4% [50 µM] (inactive)
5,O=C(c1c[nH]c2ccccc12)c1n[nH]c(=S)n1-c1cccc(Br)c1,93.5% (inactive)
6,CC1=C(CCC(C)NCc2ccc(OCCCN3CCCCC3)cc2)C(C)(C)CCC1 (stereo not given),-45.4% (active)
7,COc1cc(C(=O)n2nc(N3CCOCC3)c3cc(-n4cccc4)ccc32)cc(OC)c1OC,64% (inactive)
8,CCOC(=O)C(Cc1ccc(OC)cc1)C(=O)OCC,26.4% (inactive)
9,CC1C=CC(OC(=O)C(C)(O)CCC(O)(C(=O)OC2CC(O)C(C(C)C)CC2(C)O)C(C)C)(C(C)C)CC1 (stereo not given),-9.1% [4.63 µM] (active)
10,O=C1Nc2ccccc2/C1=C/c1cccn1C(=O)c1ccc(Cl)s1,75.3% (inactive)
11,N#Cc1cccc(C2C3=C(COC3=O)N(CCO)c3cc4c(cc32)CCC4)c1 (stereo not given),5.25% (active)
12,Clc1ccc(-c2cc(-c3ccccc3)nc(NCCNc3ccnc4cc(Cl)ccc34)n2)cc1,-55.9% (active)
13,COc1ccc(C(=O)Cn2c(C(=O)c3ccc(Cl)cc3)nc3ccccc32)cc1,69.9% (inactive)
14,Cc1ccc(-c2csc(N(C(=O)N3CCN(c4cc5c(cc4F)c(=O)c(C(=O)O)cn5C4CC4)CC3)c3ccccc3)n2)cc1,15.6% (inactive)
15,CC1=CCC(OC(=O)C(C)(C)CC(O)(C(C)O)C(O)C2(C)C=CC(Cc3ccc(C(C)C)cc3)(C(C)C)CC2)(C(C)C)CC1 (stereo not given),104% (inactive)
16,COc1ccc(C2CC(c3cc(OC)c(OC)c(OC)c3)=NO2)cc1OCCCCOc1cc2c(cc1OC)C(=O)N1CCC[C@H]1C=N2 (stereo not given in full),26.1% (inactive)
17,Cc1[nH]c(C2CC(c3ccc(C(F)(F)F)c(F)c3)=NN2c2ccccc2)c(C)c1C(=O)NCC(F)(F)F (stereo not given),87.8% (inactive)
18,COc1cccc(/C=C/C(=O)c2cccc(Nc3nc(Nc4ccccc4)nc(Nc4ccccc4)n3)c2)c1,77.7% (inactive)
19,O=C1Nc2ccccc2/C1=C\c1c[nH]c2ccc(Br)cc12,79.8% (inactive)
20,Nn1c(=O)c(=O)[nH]c2c(cnn2-c2ccccc2)c1=O,97.3% (inactive)

row,Compound,growth
1,CCOC(=O)c1c(C)nc2c(c1N)/C(=C/c1ccc(OC)cc1)C(=O)N2Cc1ccccc1,50.4% (inactive)
2,CC1(C)NCCC[C@]2(C)[C@H]3CC[C@H]4[C@H]5[C@H](C(=O)/C=C/c6cccnc6)CCC[C@]5(CO)CC[C@@]4(C)[C@]3(C)CC[C@@H]12,55.5% (inactive)
3,CCCCCCCCCCCCCCCCCC1=NC(C)(C)CN1CC(C)O (stereo not given),46.5% (inactive)
4,O=C(Cn1nnc2ccccc21)N/N=C/c1c[nH]c2ccccc12,44.8% (inactive)
5,O=C(Nc1ccccc1N1CCCC1=O)c1oc2ccc(F)cc2c1-c1cnn(-c2ccccc2)c1,20.5% [50 µM] (inactive)
6,O=S(=O)(NCCCNc1nccc(-c2c(-c3cccc(F)c3)nc3occn23)n1)c1ccc(F)cc1,30.1% (inactive)
7,CCN1C(=O)N(CC)C2C1N=C(SCc1ccc(Cl)cc1)N2/N=C/C=C/c1ccccc1OC (stereo not given),56.8% (inactive)
8,COc1ccc(Nc2ncccc2/C=C/C(=O)c2cc(OC)c(OC)c(OC)c2)cc1,-33.8% (active)
9,CC/C(Cc1ccccc1)=C(\c1ccc(OCCCN(C)C)cc1)c1ccc(OC(=O)NCc2ccccc2)cc1,76.1% (inactive)
10,CC(C)(C)n1cc(-c2ccnc(NCCNS(=O)(=O)c3ccc(O)cc3)c2)c(-c2cccc(O)c2)n1,96% (inactive)
11,COc1ccc(/C=C2\CN(C(=O)C(Cl)Cl)C/C(=C\c3ccc(OC)cc3)C2=O)cc1,19% (inactive)
12,O=c1c2ccccc2c(=O)c2c1sc1c(=O)c3ccc(O)cc3c(=O)c12,-11.5% (active)
13,Cc1ccc(C2CC(c3nc(-c4ccc(Cl)cc4)oc3C)=NN2C(=O)c2ccncc2)cc1 (stereo not given),90.4% (inactive)
14,O=C(Cc1ccc(NC(=O)c2cccc(Cl)c2)cc1)NCc1ccccc1,67.1% (inactive)
15,C#COc1cccc(Nc2ncnc3cc(NC(=O)[C@@H](C)Cl)ccc23)c1,11.9% [6.25 µM] (inactive)
16,COc1ccc(/C=C/C(=O)c2cc3c(N)c(C(=O)Nc4cccc(Cl)c4C)sc3nc2C)cc1,-8.6% (active)
17,N#Cc1nc(-c2ccccc2)oc1S(=O)(=O)N1CCN(c2ccc(F)cc2)CC1,63.1% (inactive)
18,CC1C(/C=N/NC(N)=S)C(C#N)(C#N)C1(C#N)C#N (stereo not given),101% (inactive)
19,O=C(NC(Cc1nnc2n(Cc3ccccc3)c(=O)c3c4c(sc3n12)CCCC4)c1ccccc1)c1ccccc1 (stereo not given),77.1% (inactive)
20,CCc1ccc(CCC(=O)Nc2ncc(Cc3cc(Cl)ccc3Cl)s2)o1,19.2% (inactive)
